Source: PubChem BioAssay
HCV inhibitor = blocks hepatitis C virus. Huh7.5.1 HCVcc-Cre infection, luciferase reporter, 44 h. Potency, µM (titrated, usually from 41.8 µM), for the others: at the top dose activity change, negative = inhibition, most hits filed as inhibitors. AID 651820. 340,000 tested, 3.4% active; also: % is scaled to controls: 0 for no effect and ±100 for the full control effect
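Infectious HCVcc-Cre (~0.5 moi) was added to cells just after compound, with cells seeded 4 h earlier at 1,000 per well. Luciferase activity after 44 h culture reported infection; substrate was incubated 15 min at room temperature before reading.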
Vaccinia Venus = inhibitors of vaccinia virus (Venus reporter) | Potency, µM (series often up to 36.5 µM), without a hit: at the top dose activity change, negative = inhibition, most hits filed as inhibitors | Vaccinia virus Venus reporter expression, fluorescence | 330,000 tested, 0.46% active | AID 720580; calls by dose curve; tested in A549 cells; also: % is scaled to controls: 0 for no effect and ±100 for the full control effect; nearly all actives have a fitted effect of over 30% in size
NS1 function inh = blocks influenza NS1 protein function | Potency, µM (top dose mostly 46.1 µM), inactives show at the top dose activity, positive = more growth | 270,000 tested, 0.4% active; calls by dose curve; also: actives are rising curves; nearly all actives have a fitted effect of over 50% in size
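A cell-based growth assay was used: compounds that relieve NS1-induced slow growth of budding yeast raise OD600. Assay medium was yeast nitrogen base with ammonium sulphate and -URA supplement, pH 6.0, with 2% galactose.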
Pf growth 48h = inhibits P. falciparum growth in the first generation, 48 h. P. falciparum luciferase growth in erythrocytes, 48 h. Potency, µM (titrated, usually from 28.7 µM), without a hit: at the top dose activity change, negative = inhibition, most hits filed as inhibitors. 310,000 tested, 5.9% active. AID 504832; also: % is scaled to controls: 0 for no effect and ±100 for the full control effect
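Parasite viability was followed by luminescence of a genomically integrated firefly luciferase. Cultures held 0.1% parasitemia at 2% hematocrit (final), incubated under 5% CO2 at 37 C.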
VACV mCherry inh = vaccinia inhibition (mCherry reporter); Vaccinia virus mCherry reporter infection, fluorescence; Potency, µM (series often up to 36.5 µM), inactives show at the top dose activity change, negative = inhibition, hits mostly inhibitors; 310,000 tested, 0.63% active; calls by dose curve; tested in A549 cells; also: % is scaled to controls: 0 for no effect and ±100 for the full control effect; nearly all actives have a fitted effect of over 35% in size
Pf growth 96h = inhibits malaria parasite growth, 96 h | Potency, µM (top dose mostly 28.7 µM), without a hit: at the highest dose activity change, negative = inhibition, most hits filed as inhibitors | 320,000 tested, 6.9% active | P. falciparum luciferase reporter growth, 96 h; also: % is scaled to controls: 0 for no effect and ±100 for the full control effect
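Erythrocytes infected with luciferase-expressing P. falciparum were dispensed at 2% hematocrit and 0.05% parasitemia (final), then incubated with compounds 96 hours at 37 C in 5% CO2. Luminescence after detection reagent addition reported growth.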
* hit, by the source's call; i = inactive; u = inconclusive; x = no result shown; ! = repeats disagree. An excerpt weighted towards active compounds, which were near 11% of everything screened. Unless noted, calls follow the shape of the dose curve; as a rule, active = well fitted inhibition curve with a large enough effect; inconclusive = small, poorly fitted or top-dose-only effect, or another doubt; inactive = no such curve, though single readings can be large or run the other way. Potency is read from the fitted curve at half-maximal effect.

SMILES	HCV inhibitor	Vaccinia Venus	NS1 function inh	Pf growth 48h	VACV mCherry inh	Pf growth 96h
COc1ccc(CNS(=O)(=O)CCNCc2ccco2)cc1	29%	-15%	x	x	i	x
CCC(c1nnnn1C(C)(C)C)N1CCN(c2cc(Cl)ccc2C)CC1 (stereo not drawn)	-18%	-29%	-59%	u	x	0.15µM*
COc1cc2c3c(c1OC)Oc1ccc(cc1)C[C@H]1c4c(cc(OC)c(OC)c4Oc4ccc(cc4)C[C@@H]3N(C)CC2)CCN1C	u	-29%	x	x	-26%	x
c1ccc(C2CC(c3cccs3)=NN2c2ccccc2)cc1 (stereo not drawn)	-11%	27%	1%	10µM*	u	10µM*
COc1ccc(CC(=O)NCC2CCCN(Cc3ccc(OC(F)(F)F)cc3)C2)cc1 (stereo not drawn)	-26%	-20%	11%	9.3µM*	-12%	u
Cc1c(/C(O)=C2/C(=O)C(=O)N(Cc3cccnc3)C2c2cccs2)cnn1-c1ccccc1 (stereo not drawn)	-24%	11%	-30%	111%	8%	x
N#Cc1cc(C(=O)c2cc(Br)ccc2O)cn(C2CC2)c1=O	-9%	-9%	u	u	x	u
COC(=O)c1cc(S(=O)(=O)N2CCC(c3cc(OC)ccc3OC)C2)c[nH]1 (stereo not drawn)	6.3µM*	x	7%	0%	x	13µM*
Cc1ccc2nc(N(CCCN(C)C)C(=O)c3ccc4c(c3)CCCC4)sc2c1	11µM*	u	5%	10µM*	u	1.9µM*
COc1cc(C(=O)Oc2ccccc2/C=N/NC(=O)c2ccc(C)c(Cl)c2)cc(OC)c1OC	u	u	12%	-14%	5µM*	u
CN(C)CCCN(C(=O)c1ccc(C(=O)c2ccccc2)cc1)c1nc2ccc(F)cc2s1	-8%	x	-1%	u	x	92%
CCOC(=O)c1ccc(S(=O)(=O)Nc2nc3cc(S(=O)(=O)NC4=NCCCCC4)ccc3s2)cc1	-18%	4%	x	-1%	-11%	13µM*
COc1ccc(NC(=S)NC2CC3CCCC(C2)N3C2CC2)cc1 (stereo not drawn)	u	x	0%	-22%	x	17%
Cc1cc(C(=O)N2CCC2(C)C(=O)NS(=O)(=O)c2ccc(F)cc2F)nn1C (stereo not drawn)	x	16%	x	x	0%	x
O=C(Nc1ccc2nc(-c3ccco3)c(-c3ccco3)nc2c1)N1CCCCCC1	2.8µM*	-1%	u	u	i	10%
COC(=O)c1cc(NC(=O)c2cc(-c3ccccc3Cl)oc2C(F)(F)F)ccc1N1CCOCC1	16µM*	x	15%	u	x	u
CCc1cccc(C)c1NC(=O)CCCn1c(C)c2cnn(-c3ccccc3)c(=O)c2c1C	x	-23%	x	x	-14%	x
CC(C)OCCCN(C)C1CCN(S(=O)(=O)c2ccc(-c3cc(C(F)(F)F)no3)s2)CC1	u	x	6%	12µM*	x	u
N/C(=N\OC(=O)c1cccc([N+](=O)[O-])c1)c1ccccn1	u	-8%	x	365%	-13%	u
CC(=O)CCC1CC(c2ccc(Cl)cc2)=NO1 (stereo not drawn)	2.8µM*	-14%	x	134%	i	127%
COc1ccc(OC)c(Nc2nc(-c3sc(NC(=O)C(C)(C)C)nc3C)cs2)c1	u	u	12%	9.3µM*	u	3.3µM*
COC(=O)c1ccc(C)c(NC(=O)c2ccc(CN3CCc4ccccc4C3)cc2)c1	-16%	x	1%	-7%	x	9.3µM*
CSc1nc2ccc(Cl)cc2[nH]1	u	x	-26%	32%	x	1%
C=CCSc1nc(=O)n2cccc(C)c2n1	u	-17%	-21%	1%	u	3%
N=c1c(S(=O)(=O)c2ccccc2)cc2c(=O)n3ccccc3nc2n1CCN1CCOCC1	x	x	4%	x	x	x
SMILES	HCV inhibitor	Vaccinia Venus	NS1 function inh	Pf growth 48h	VACV mCherry inh	Pf growth 96h
Cc1cc(Br)cc(/C=N/NC(=O)c2ccc3c(c2)OCO3)c1O	u	x	6%	13µM*	x	13µM*
Cc1nc(C(C)NC(=O)CCc2nnc(Cc3c[nH]c4ccccc34)o2)cs1 (stereo not drawn)	11%	-4%	1%	-24%	u	4.7µM*
CCOC(=O)C1CCN(C(=O)c2ccc3c(c2)NC(=O)/C(=C\c2cccc(C)c2)S3)CC1	11µM*	x	26%	u	x	85%
COC(=O)C1=C(c2ccccc2)C[C@@H]2CC[C@H]1N2C(=O)NCc1ccc(F)cc1	-14%	-10%	x	x	-12%	x
CC(C)CC(=O)NC(NC(=S)Nc1ccccc1)C(Cl)(Cl)Cl (stereo not drawn)	0%	-17%	-1%	13µM*	-25%	3%
CCc1ccccc1N(CC(=O)N1CCN(c2ccc(F)cc2)CC1)S(C)(=O)=O	-7%	-10%	-12%	u	-16%	-22%
CCC(=O)N1CCN(c2ccc(NC(=O)c3cc4ccccc4o3)cc2Cl)CC1	11µM*	11µM*	-2%	u	u	-2%
CCCCCCCC(=O)Nc1cc(C(=O)NCc2ccc(C)cc2)ccc1N1CCC2(CC1)CC(c1ccccc1)=NO2	10%	-23%	6%	-15%	i	u
O=C(Nc1ccc(Cl)c(S(=O)(=O)N2CCCCC2)c1)c1cnccn1	-8%	x	x	u	x	u
Cc1ccc(C(c2nnnn2CC2CCCO2)N2CCN(c3cccc(C)c3C)CC2)cc1 (stereo not drawn)	11µM*!	u	-62%	13µM*	x	x
Cc1ccc(-c2c(C(=O)N/N=C/C3CC=CCC3)nnn2-c2nonc2N)cc1 (stereo not drawn)	-5%	x	20%	u	x	9.3µM*
CCOc1ccc(NC(=O)c2cccc3c2C(=O)N(Cc2cccnc2)C3)cc1	u	-11%	-38%	u	i	2%
CC(=O)N1c2ccccc2CC1C(=O)NCc1cccc(Cl)c1 (stereo not drawn)	x	-7%	x	x	-2%	x
CCN1CCN(Cc2ccc(NC(=O)c3cc(NC(=O)c4ccc5n[nH]nc5c4)cc(OC)c3)cc2C(F)(F)F)CC1	-14%	-1%	-12%	4.1µM*	i	2.3µM*
COc1ccc(S(=O)(=O)N2CCCN(CC(=O)Nc3ccc(OC)cc3OC)CC2)cc1	x	-1%	x	x	-1%	x
CCCn1c(NC(=O)c2ccccc2Br)nc2ccccc21	u	-20%	x	u	-19%	u
CC(C)C(=O)Nc1cccc(C(=O)OCC(=O)c2ccc(Cl)cc2Cl)c1	-6%	x	3%	x	x	9%
Cc1ccccc1Sc1ncnc2onc(C)c12	u	-13%	0%	x	x	8.3µM*
